{"source": "PubChem BioAssay (Tox21)", "note": "Values without a mark were called inactive. Calls of active or inactive are those of the source. Calls follow the shape of the dose curve; as a rule, active = well fitted curve in the direction sought with a large enough effect in the repeat runs; inconclusive = weak or mixed curves; inactive = flat fitted curve, though single readings scatter. % is scaled to controls: 0 for no effect and ±100 for the full control effect.", "data": [{"assay": "qHTS assay to test for compound auto fluorescence at 460 nm (blue) in HEK293 cell free culture (AID 720681)", "conditions": "cell-free medium, autofluorescence 405/460 nm (blue); series mostly up to 91.3 µM", "excerpt": "U.S. Tox21 Program National Center for Advancing Translational Sciences [NCATS] NIH Chemical Genomics Center [NCGC] U.S. Environmental Protection Agency [EPA] National Institutes of Environmental Health Sciences [NIEHS] National Toxicology Program [NTP] U.S. Food and Drug Administration [FDA] Tox21 Assay Overview: Compound auto fluorescence often interferes with screening of the compound library against various biological targets and signaling pathways. Some of these compounds may have fluorophoric properties. Such properties may interfere with the assay outputs resulting in false positives and/or negatives. To decrease such complications and ensure the compound activities are relevant in terms of biological response, the Tox21 10K compound library was screened for auto fluorescence. From the fluorophores used as reporter signals in our screening assays, the auto fluorescence equivalencies of compounds against three fluorophores have been evaluated: Triamterene, Fluorescein and Rose Bengal sodium for blue, green and red fluorescence, respectively. The fluorescence intensities were measured using Excitation/Emission wavelengths at 405/460nm, 485/535nm and 540/590nm for blue, green and red labels, respectively. This assay includes the blue fluorescence data.\nTox21 Assay Protocol Summary: 5 uL of culture medium (DMEM containing 10% FBS) per well was dispensed into black wall/clear bottom 1536-well plates using a Multidrop Combi Dispenser (ThermoFisher Scientific, Waltham, MA). After 23 nL compound or DMSO vehicle was transferred into assay plate by a pintool work station (Kalypsys, San Diego, CA), fluorescence intensities in the assay plates were measured by an Envision (PerkinElmer, Shelton, CT) plate reader using three labels for measuring blue, green and red fluorescence at […] 460, 535 and 590nm respectively.", "values": [{"smiles": "CCC(C)n1c(=O)[nH]c(C)c(Br)c1=O", "note": "(stereo not given)", "outcome": "inactive"}, {"smiles": "COC(=O)C1=CCCN(C)C1", "outcome": "inactive"}, {"smiles": "CCOP(=O)(N=C1SCCS1)OCC", "outcome": "inactive"}, {"smiles": "[O]=[Cd]", "outcome": "inactive"}, {"smiles": "CC1(C)COP(Oc2ccccc2)OC1", "outcome": "inactive"}, {"smiles": "CC(C)(C)C(=O)C(Oc1ccc(Cl)cc1)n1cncn1", "note": "(stereo not given)", "outcome": "inactive"}, {"smiles": "Nc1cnn(-c2ccccc2)c(=O)c1Cl", "outcome": "inactive"}, {"smiles": "CC(C)(C)OC(=O)c1ncn2c1[C@@H]1CCCN1C(=O)c1c(Br)cccc1-2", "outcome": "inactive"}, {"smiles": "CCCSC(=O)N(CCC)CCC", "outcome": "inactive"}, {"smiles": "CNC(=O)N(C)c1nc2ccccc2s1", "outcome": "inactive"}, {"smiles": "N#CCNCC#N", "outcome": "inactive"}, {"smiles": "[As]#[In]", "outcome": "inactive"}, {"smiles": "Cc1cc(C)nc(Nc2ccccc2)n1", "outcome": "inactive"}, {"smiles": "CC1=C(C(=O)Nc2ccccc2)S(=O)(=O)CCO1", "outcome": "inactive"}, {"smiles": "CC(COc1ccc(Oc2ccccc2)cc1)Oc1ccccn1", "note": "(stereo not given)", "outcome": "inactive"}, {"smiles": "CC(=O)CC(c1ccc(Cl)cc1)c1c(O)c2ccccc2oc1=O", "note": "(stereo not given)", "outcome": "inactive"}, {"smiles": "CCc1cc2c(s1)-n1c(C)nnc1CN=C2c1ccccc1Cl", "outcome": "inactive"}, {"smiles": "O=S(=O)(O)C(F)(F)C(F)(F)C(F)(F)C(F)(F)C(F)(F)C(F)(F)F", "outcome": "inactive"}, {"smiles": "CCOP(=S)(OCC)Oc1nc(Cl)n(C(C)C)n1", "outcome": "inactive"}, {"smiles": "COc1ccc(C(=O)N2CCCC2=O)cc1", "outcome": "inactive"}, {"smiles": "Cc1nnc2n1-c1sc(CCC(=O)N3CCOCC3)cc1C(c1ccccc1Cl)=NC2", "outcome": "inactive"}, {"smiles": "CN1CCN(C(=O)O[C@H]2c3nccnc3C(=O)N2c2ccc(Cl)cn2)CC1", "outcome": "inactive"}, {"smiles": "Cc1cccc(C#N)c1", "outcome": "inactive"}, {"smiles": "Cc1ncc(CNC(=O)N(CCCl)N=O)c(N)n1", "outcome": "inactive"}, {"smiles": "CCOc1nc(C(Cl)(Cl)Cl)ns1", "outcome": "inactive"}, {"smiles": "O=C(O)c1cccc(Cl)c1", "outcome": "inactive"}, {"smiles": "CCCSP(=O)(OCC)Oc1ccc(Br)cc1Cl", "note": "(stereo not given)", "outcome": "inactive"}, {"smiles": "N#CC(O)c1ccccc1", "note": "(stereo not given)", "outcome": "inactive"}, {"smiles": "COc1ccc2c(c1OC)CN1CCc3cc4c(cc3C1C2)OCO4", "note": "(stereo not given)", "fluorescence, % of fluorescent control": "0.288% [at 18.6 µM]"}, {"smiles": "COC(=O)C(c1ccccc1)C1CCCCN1", "note": "(stereo not given)", "outcome": "inactive"}, {"smiles": "CNC(=O)Oc1ccccc1C1OCCO1", "outcome": "inactive"}, {"smiles": "N#CCBr", "outcome": "inactive"}, {"smiles": "OC(Cn1cncn1)(c1ccc(F)cc1)c1ccccc1F", "note": "(stereo not given)", "outcome": "inactive"}, {"smiles": "COc1cccc(C(=O)NN(C(=O)c2cc(C)cc(C)c2)C(C)(C)C)c1C", "outcome": "inactive"}, {"smiles": "C[C@@H]1CN(C2CCC(C#N)(c3ccc(F)cc3)CC2)CC[C@]1(C(=O)O)c1ccccc1", "note": "(stereo not given in full)", "fluorescence, % of fluorescent control": "-0.0038% [at 18.6 µM]"}, {"smiles": "O=[N+]([O-])c1ccc2c3c(cccc13)CC2", "outcome": "inactive"}, {"smiles": "C=C(C)[C@@H]1CC=C(C=O)CC1", "outcome": "inactive"}, {"smiles": "Cc1coc2c1CCC(C)C2", "note": "(stereo not given)", "outcome": "inactive"}, {"smiles": "O=C(Nc1ccccc1)c1ccccc1I", "outcome": "inactive"}, {"smiles": "CC(C)(C)NCC(O)c1cc(Cl)c(N)c(Cl)c1", "note": "(stereo not given)", "outcome": "inactive"}]}]}
